This is an account of results in PMC5540273 (PLoS ONE, 2017).

Settings in all cases: concentration: 1 μM, replicates: in singlicate; n = 1
In assay [1] the test system is AAK1.
Assay [2] has as its system ABL1-nonphosphorylated.
The subject of assay [3] is ABL1-phosphorylated.
Assay [4] concerns ABL2.
The test system of assay [5] is ACVR1B.
Assay [6] deals with ACVR1.
In assay [7] the test system is ACVR2A.
Assay [8] concerns ACVR2B.
Assay [9] has as its system ACVRL1.
In assay [10] the test system is T1, ADCK3.
T1 construct: gene CABC1

Assay [11] relates to ADCK4.
Assay [12] relates to AKT1.
Assay [13] concerns AKT2.
In assay [14] the test system is AKT3.
For assay [15], the system named is ALK.
In assay [16] the test system is T2, AMPK-alpha1.
T2 construct: gene PRKAA1

In assay [17] the test system is T3, AMPK-alpha2.
T3 construct: gene PRKAA2

Assay [18] relates to ANKK1.
The test system of assay [19] is T4, ARK5.
T4 construct: gene NUAK1

Assay [20] concerns T5, ASK1.
T5 construct: gene MAP3K5
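Also: KINOMEscan kinase panel screen.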

Turning to `COc1cccc(C2=C(Nc3cccc(O)c3)C(=O)NC2=O)c1` [SB-390771], the “%Inh” value in assay [1] came out at 38%; in [2] it was 0%; in [3] it was 4%; in assay [4], 10%; in assay [5], 0%; in assay [6] it was 18%. Further, the “%Inh” value in [7] is on record as 0%; in assay [8] it was 6%; in [9] it was 0%; in assay [10], 5%; in assay [11], 32%; in assay [12], 0%. Moreover, the “%Inh” value stood at 7% in assay [13]; 0% in assay [14]; 4% in assay [15]; 16% in [16]; 3% in [17]; 0% in assay [18]. Further, the “%Inh” value in assay [19] is listed as 12%; in assay [20], 7%.

On to `O=C(Nc1n[nH]c2nc(-c3ccccc3)ccc12)C1CC1` [SB-708999], for which the “%Inh” value amounted to 100% in assay [1]; 62% in [2]; 41% in assay [3]; 16% in [4]; 22% in [5]; 6% in [6]. Moreover, the “%Inh” value worked out at 9% in assay [7]; 37% in [8]; 0% in assay [9]; 2% in assay [10]; 12% in [11]; 14% in assay [12]. In addition, the “%Inh” value in [13] is 9%; in [14] it was 0%; in assay [15], 3%; in assay [16] it was 17%; in [17], 12%; in assay [18], 63%. Further, the figures for the “%Inh” value in assay [19] and in [20] were 8% and 18%, respectively.

As to `CCNc1nccc(-c2c(-c3ccc(F)cc3)ncn2C2CCN(C)CC2)n1`, the “%Inh” value in assay [1] was determined as 20%; in [2], 30%; in assay [3], 7%; in assay [4] it was 0%; in [5] it was 0%; in assay [6], 0%. In addition, the “%Inh” value in assay [7] amounted to 0%; in assay [8] it was 0%; in assay [9], 0%; in assay [10] it was 12%; in assay [11], 8%; in assay [12], 4%. Moreover, the “%Inh” value in assay [13], in assay [14], in assay [15], in assay [16], in assay [17] and in [18] was 0% throughout. The “%Inh” value in [19] stood at 0%; in assay [20], 15%.

Turning to `COc1ccc(C2=C(Nc3cccc(O)c3)C(=O)NC2=O)cc1` [SB-390766], the “%Inh” value in [1] is 20%; in assay [2] it was 0%; in assay [3], 0%; in assay [4] it was 13%; in assay [5] it was 0%; in assay [6] it was 0%. The “%Inh” value was 0% in assay [7]; 0% in assay [8]; 0% in assay [9]; 0% in assay [10]; 9% in assay [11]; 0% in assay [12]. The “%Inh” value in [13] stood at 12%; in assay [14], 0%; in assay [15] it was 73%; in assay [16] it was 100%; in [17] it was 10%; in [18], 32%. Moreover, the “%Inh” value in assay [19] came out at 0%; in assay [20], 35%.

As to `Fc1cc(Cl)ccc1Nc1ccnc2cc(-c3ccc(CN4CCSCC4)o3)ccc12` [GW560106], the “%Inh” value was determined as 4% in [1]; 95.9% in assay [2]; 98.7% in assay [3]; 89% in assay [4]; 21% in assay [5]; 84% in assay [6]. For the same molecule, the “%Inh” value came out at 14% in assay [7]; 91% in assay [8]; 49% in assay [9]; 3% in assay [10]; 31% in assay [11]; 0% in assay [12]. In addition, the “%Inh” value in [13] came to 2%; in assay [14], 0%; in assay [15] it was 28%; in assay [16], 3%; in assay [17], 18%; in assay [18], 14%. In addition, the “%Inh” value stood at 13% in assay [19] and 0% in [20].

As for `COc1cccc(-c2nc(-c3ccccc3)[nH]c2-c2ccncc2)c1` [SB-610250], the “%Inh” value is listed as 2% in [1]; 0% in assay [2]; 8% in assay [3]; 27% in assay [4]; 0% in [5]; 24% in [6]. The “%Inh” value was determined as 0% in [7]; 0% in assay [8]; 2% in assay [9]; 8% in assay [10]; 77% in assay [11]; 0% in assay [12]. Besides, the “%Inh” value in assay [13] came out at 0%; in assay [14], 0%; in assay [15], 18%; in assay [16] it was 17%; in assay [17] it was 2%; in assay [18], 0%. For the same molecule, the “%Inh” value worked out at 0% in [19] and 2% in assay [20].

On to `N#CC1(c2cccc(C(=O)Nc3cccc(Oc4ccc5nc(NC(=O)C6CC6)sc5n4)c3)c2)CC1`, for which the “%Inh” value in [1] came to 3%; in assay [2] it was 100%; in [3] it was 98.7%; in assay [4], 95%; in assay [5], 0%; in assay [6], 0%. Besides, the “%Inh” value is given as 3% in [7]; 1% in assay [8]; 0% in assay [9]; 40% in assay [10]; 2% in assay [11]; 27% in [12]. For the same molecule, the “%Inh” value in assay [13] was determined as 6%; in [14], 0%; in [15], 15%; in assay [16] it was 17%; in assay [17], 27%; in assay [18], 0%. For the same molecule, the “%Inh” value in assay [19] and in assay [20] was 0% each time.

For the molecule `COc1ccc(NC(=O)c2ccoc2)cc1-c1ccc(C(=O)NCC2CC2)cc1` [GW810437], the “%Inh” value worked out at 0% in assay [1]; 24% in assay [2]; 1% in [3]; 5% in assay [4]; 4% in assay [5]; 0% in assay [6]. In addition, the “%Inh” value in assay [7] was 0%; in [8], 17%; in assay [9], 10%; in assay [10], 0%; in assay [11], 0%; in [12], 15%. The “%Inh” value in assay [13] turned out to be 0%; in [14], 0%; in assay [15], 0%; in assay [16], 19%; in [17], 0%; in assay [18], 7%. In addition, the “%Inh” value stood at 0% in [19] and 30% in [20].

Take `Cl.O=C(Nc1ccc(Oc2ccc3[nH]c(NC(=O)c4ccco4)nc3c2)cc1)Nc1cc(C(F)(F)F)ccc1F` [GW683134]: the “%Inh” value in assay [1] was 5%; in assay [2] it was 96.1%; in assay [3] it was 76%; in assay [4] it was 97.9%; in assay [5], 0%; in assay [6], 0%. Besides, the “%Inh” value was 4% in assay [7]; 0% in assay [8]; 0% in assay [9]; 0% in assay [10]; 0% in assay [11]; 0% in assay [12]. The “%Inh” value in assay [13] was 12%; in assay [14], 0%; in [15], 27%; in assay [16] it was 0%; in assay [17], 16%; in assay [18], 1%. The “%Inh” value amounted to 12% in assay [19] and 0% in [20].

For `COc1cccc(CC(=O)N2CCc3cc(-c4cn(C)c5ncnc(N)c45)ccc32)c1` [GSK2608899], the “%Inh” value in assay [1] is 18%; in assay [2], 57%; in [3], 4%; in assay [4] it was 30%; in assay [5] it was 14%; in [6] it was 0%. Moreover, the “%Inh” value in [7] is reported as 0%; in assay [8] it was 61%; in assay [9] it was 19%; in assay [10], 2%; in assay [11] it was 0%; in assay [12], 0%. Further, the “%Inh” value in assay [13] came to 8%; in assay [14], 27%; in assay [15] it was 5%; in assay [16], 15%; in assay [17] it was 25%; in assay [18], 6%. Also, the “%Inh” value in assay [19] is 19%; in assay [20], 14%.
